Compounds with a hit are over-represented: about 7.5% of the library has one in this group of screens.
SMN2 splice up: SMN2 splice variant enhancement; Potency, µM (titrated, usually from 46.1 µM), inactives show at the highest dose activity change, positive = activation, usual class: activators; HEK293 SMN2-luciferase splicing reporter, luminescence, 30-36 h; 210,000 compounds, 2.8% hits; AID 1458; note: % of control where 0% means no effect; nearly all actives have a fitted effect of over 55% in size
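HEK293 cells carry an SMN2 minigene-luciferase reporter in which exon 7 inclusion puts luciferase in frame. Cells were seeded at 2000 cells/well, attached for 10-12 hours, then exposed to compounds for 30-36 hours at 37C before ONE-Glo luminescence.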
Rab9 promoter act: activates the Rab9 promoter; Potency, µM (series often up to 9.22 µM), inactives show at the top dose activation, negative = inhibition, usual class: activators; AID 485297; Huh7 Rab9 promoter-luciferase reporter, luminescence, 24 h; 320,000 compounds, 2.8% hits; note: % of control where 0% means no effect; nearly all actives have a fitted effect of over 60% in size
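Cells were plated at 1500 per well in reduced-serum medium with 10% FBS and left 2 h. Compound in DMSO was then added for 24 h at 37 °C. Reporter signal was read by luminescence after 10 min with luciferase detection reagent.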
NPC1 promoter act: activators of NPC1 promoter | Huh7 NPC1 promoter luciferase reporter, 24 h | Potency, µM (series often up to 9.22 µM), inactives show at the top dose activation, usual class: activators | 320,000 compounds, 2.4% hits; note: % of control where 0% means no effect; nearly all actives have a fitted effect of over 60% in size
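Quantitative HTS used a cell-based reporter: Huh7 cells stably bearing the NPC1 promoter upstream of luciferase were treated with compounds for 24 h, and promoter activation was read as luminescence.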
FLuc counter: firefly luciferase modulation, counter-screen for miR-21 project; 360,000 compounds, 6.9% hits; Potency, µM (highest dose often 57.5 µM), inactives show at the highest dose activity change, negative = inhibition, actives largely listed as inhibitors; purified FLuc, Km substrates, luminescence inhibition; P08659;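 note: plate controls were vehicle for no effect and reference inhibitor for full effect; nearly all actives have a fitted effect of over 55% in size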
Target sequence (P08659 whole entry, looked up): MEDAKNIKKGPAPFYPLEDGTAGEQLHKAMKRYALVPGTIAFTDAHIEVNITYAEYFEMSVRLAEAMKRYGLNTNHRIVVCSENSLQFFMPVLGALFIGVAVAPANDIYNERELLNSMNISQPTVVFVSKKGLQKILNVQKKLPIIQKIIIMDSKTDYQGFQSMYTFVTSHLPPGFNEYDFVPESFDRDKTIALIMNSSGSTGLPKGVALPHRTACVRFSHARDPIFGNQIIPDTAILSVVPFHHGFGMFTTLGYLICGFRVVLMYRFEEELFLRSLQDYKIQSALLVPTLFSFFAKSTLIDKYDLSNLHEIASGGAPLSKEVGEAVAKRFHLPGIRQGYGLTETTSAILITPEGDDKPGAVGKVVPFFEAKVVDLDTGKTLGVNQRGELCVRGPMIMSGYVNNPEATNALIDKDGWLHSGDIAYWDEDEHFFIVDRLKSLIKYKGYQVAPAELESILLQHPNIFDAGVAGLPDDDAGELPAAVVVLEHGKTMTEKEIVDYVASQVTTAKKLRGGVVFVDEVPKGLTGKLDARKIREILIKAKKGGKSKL
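Purified P. pyralis luciferase (10nM final) with 10uM D-luciferin and 10uM ATP (Km levels) in 50mM Tris acetate pH 7.5, 10mM Mg acetate, 0.01% Tween-20, 0.05% BSA; qHTS 6-point titration, ~60 µM downward; luminescence read.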
Luc counter: blocks Kinase-Glo luciferase, a counter-screen artifact; 200,000 compounds, 0.28% hits; Kinase-Glo luciferase, ATP luminescence, 8 min; Q27757; Potency, µM (top dose mostly 38.3 µM), for inactives: top-dose activity change, negative = inhibition, most hits filed as inhibitors; AID 1379; note: % is set by controls: 0 for no effect and ±100 for the full control effect; nearly all actives have a fitted effect of over 60% in size
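Compound is pinned into ATP-containing buffer (10 uM ATP, imidazole pH 7.2, 7 mM MgCl2). Kinase-Glo luciferase reagent is then added. Light output is recorded following an 8-min room-temperature incubation.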
ELG1 genotox: genotoxicity induction in ELG1-luciferase HEK293T cells | 330,000 compounds, 1.3% hits | HEK293T ELG1-luciferase reporter, luminescence, 16 h | Potency, µM (series often up to 46 µM), for the others: at the highest dose activity change, positive = activation, hits mostly activators; note: % of control where 0% means no effect; nearly all actives have a fitted effect of over 60% in size
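Step 1: seed 2,000 HEK293T ELG1-luciferase cells per well. Step 2: add compound or DMSO, incubate 16 hr at 37 °C. Step 3: ONE-Glo, 30 min at room temperature, read luminescence.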
An asterisk follows results filed as active; ? = inconclusive; nt = not tested or not shown. Calls come from the whole dose curve; as a rule, active = well fitted curve in the direction sought with a large enough effect; inconclusive = small, poorly fitted or top-dose-only effect, or another doubt; inactive = no such curve, though single readings can be large; an effect the other way counts as inactive or inconclusive. Potency is the fitted concentration of half-maximal effect.

SMILES	SMN2 splice up	Rab9 promoter act	NPC1 promoter act	FLuc counter	Luc counter	ELG1 genotox
C/C=C/C=C\C(=O)Nc1cccc(C2=NOC3(C2)C[C@@H](C(N)=O)N(C(=O)c2cc([N+](=O)[O-])cc([N+](=O)[O-])c2)C3)c1 (stereo partly drawn)	nt	-7.1%	-1.1%	3.01µM*	nt	5.2%
Clc1ccccc1-c1nnc(-c2cccs2)o1	11.2µM*	1.26µM*	2.24µM*	9.53µM*	-24.7%	?
CCOc1ccccc1NC(=O)COC(=O)C12CC3CC(CC(O)(C3)C1)C2	nt	-3.4%	-1.1%	10.7µM*	nt	-1.6%
Cc1ccc(-c2cc(C(=O)N3CCCc4ccccc43)no2)cc1	?	3.16µM*	?	4.26µM*	0.9%	?
COc1ccc(C(=O)Nc2ccc3oc(-c4cc(Cl)ccc4Cl)nc3c2)cc1Br	-2.4%	nt	nt	1.7%	nt	nt
Cc1cc(C(=O)COC(=O)c2ccc(Br)o2)c(C)n1C	1.0%	26.2%	-3.4%	8.49µM*	-6.6%	?
COc1ccc(/C=C(/C(=O)c2cccs2)N2C=CC=CC2=C(C#N)C#N)cc1	nt	0.7%	-10.8%	13.5µM*	nt	?
COc1ccccc1NC(=O)COC(=O)C12CC3CC(CC(Cl)(C3)C1)C2	-0.4%	0.2%	-0.7%	15.1µM*	0.4%	1.2%
COc1ccc(/C=N/Nc2ncnc(Cl)c2N)cc1OC	23.1%	1.9%	2.3%	21.3µM*	-2.1%	10.3%
COc1ccc(OC)c(-c2csc(NC(=O)Cc3ccccc3F)n2)c1	nt	4.1%	14.4%	10.7µM*	nt	-31.2%
CCOC(=O)/C(=N\Nc1ccccc1)S(=O)(=O)c1ccccc1	-6.2%	8.8%	8.1%	-7.6%	-3.7%	1.0%
CC(C)NC(=O)c1nc2ccccc2s1	nt	-1.7%	0.9%	?	-1.1%	?
COc1cc(/C=C/C(=O)c2c(O)cc(C)oc2=O)cc(OC)c1O	-30.1%	1.6%	1.1%	-16.1%	-13.3%	-2.5%
CCn1c(C)nc2cc(C(=O)N/N=C/c3ccccc3C)ccc21	15.8µM*	1.12µM*	1.78µM*	10.7µM*	-4.1%	?
Cc1ccc(C(=O)c2c(N)c(C(=O)Nc3ccccc3Cl)c3ccccn23)cc1	15.4%	nt	nt	0.8%	nt	nt
Cc1ccccc1-c1nc(-c2ccccn2)no1	1.12µM*	0.447µM*	?	0.477µM*	6.31µM*	?
O=c1c2c(nc3c(-c4ccc(Cl)cc4)c[nH]n13)CCCC2	-87.7%	-26.5%	-34.9%	-2.1%	-7.0%	-10.6%
COc1cccc(C(=O)NC2C(=O)N3C(C(=O)O)=C(COC(C)=O)CSC23)c1 (stereo not drawn)	nt	-2.4%	-0.1%	21.3µM*	nt	0.1%
CC(=O)N/N=C\c1cccc(OC/C=C/c2ccccc2)c1	nt	0.447µM*	0.398µM*	10.7µM*	nt	?
Clc1cccc(/C=N/Nc2nc(Cl)nc3ccccc23)c1	22.4µM*	3.98µM*	2.82µM*	4.78µM*	-0.3%	?
O=C(NC1CCCCC1)c1ccc2c(c1)N(Cc1cccc(Cl)c1)C(=O)c1ccccc1S2=O (stereo not drawn)	nt	nt	nt	3.5%	nt	nt
CC(C)c1ccc2oc(-c3ccc(NC(=O)c4cccc(Br)c4)cc3)nc2c1	-14.0%	nt	nt	-12.1%	nt	nt
Cc1cc(NC(=O)c2nn3cccnc3c2Cl)no1	10µM*	1.41µM*	1.78µM*	10.7µM*	-7.4%	?
CCOC(=O)N1CCN(C(=O)CNC(=O)c2nn(-c3ccc(OC)c(OC)c3)c(=O)c3ccccc23)CC1	nt	11.5%	-0.2%	6.75µM*	nt	-11.4%
CN(C)c1ccc(/C=C(/C#N)C(=O)NCc2ccccc2)o1	12.6µM*	?	?	?	4.0%	?
SMILES	SMN2 splice up	Rab9 promoter act	NPC1 promoter act	FLuc counter	Luc counter	ELG1 genotox
CC(=O)c1cccc(Nc2ncnc3c2cnn3C)c1	nt	nt	nt	-9.5%	nt	nt
COc1ccc(C)cc1NS(=O)(=O)c1cnc(N)nc1	nt	nt	nt	-1.9%	nt	nt
CC(C)(C)C(=O)Nc1ccc(C(=O)Nc2cc(NC(=O)c3ccc(NC(=O)C(C)(C)C)cc3)cc(C(=O)O)c2)cc1	nt	29.8%	18.2%	4.26µM*	nt	11.6%
COc1ccc(C)cc1NC(=O)c1cc2c(=O)n3cccc(C)c3nc2s1	-2.8%	nt	nt	-2.4%	nt	nt
CCCn1c(SCC(O)c2ccccc2)nc2ccccc21 (stereo not drawn)	5.8%	nt	nt	-0.4%	nt	nt
Nc1ccc(Cc2nc3c(ccc4ccccc43)[nH]2)cc1	10.8%	3.98µM*	3.98µM*	13.5µM*	0.2%	?
CCOC(=O)CSc1nc2ccccc2c(=O)n1-c1cccc(C)c1	-6.6%	nt	nt	-2.0%	nt	nt
COc1ccc(C(=O)/C=C/c2ccccc2)cc1	20.6%	nt	nt	nt	-25.7%	nt
Cc1cc(=O)[nH]c2ccc(S(=O)(=O)Nc3ccc(O)cc3)cc12	nt	0.5%	-0.4%	-1.9%	nt	15.2%
Cc1cc(=O)[nH]c2ccc(S(=O)(=O)Nc3ccccc3)cc12	nt	-1.0%	-3.9%	5.2%	nt	23.1µM*
COc1ccc(CCC(=O)NCc2ccc3c(c2)CCN3C(=O)c2ccc(Cl)cc2)cc1	nt	nt	nt	-2.4%	nt	nt
Cc1ccccc1-c1nc2sc3c(c2c(=O)o1)CCC3	33.0%	3.6%	-2.5%	2.39µM*	-16.6%	3.0%
COCCn1c(C)cc(C(=O)COC(=O)CNC(=O)c2ccccc2)c1C	3.3%	-3.7%	-1.7%	?	2.7%	10.8%
CC(C)(C)c1ccc(C(=O)N/C(N)=N/c2nc3ccccc3o2)cc1	-53.6%	-13.3%	-3.3%	?	-2.2%	-6.2%
O=C(Nc1cc(Br)c(O)c(Br)c1)c1cccc(NC(=O)c2ccco2)c1	nt	1.1%	-2.3%	10.7µM*	nt	-8.7%
COc1cc(OC)cc(C(=O)Nc2cc(-c3nc4ccccc4[nH]3)ccc2C)c1	0.1%	nt	nt	7.57µM*	nt	nt
COc1ccccc1NC(=O)c1cccc(NC(=O)c2ccco2)c1	-5.1%	-2.6%	-3.3%	?	3.3%	0.8%
O=C(Cn1nc(N2CCN(c3ccccc3)CC2)ccc1=O)NCc1ccccc1F	nt	nt	nt	-9.2%	nt	nt
C=CCOc1ccc2c(OC)c3ccoc3nc2c1OC	12.6µM*	2.4%	21.9%	9.53µM*	-8.0%	?
Cc1ccc(C)c(NC(=S)c2ccccn2)c1	16.6%	23.2%	20.5%	16.9µM*	-11.3%	14.7%
COc1ccccc1NC(=O)COc1ccc(CO)cc1Cl	76.4%	?	?	6.75µM*	-3.7%	14.6µM*
O=c1oc(-c2cc3ccccc3o2)nc2sc3c(c12)CCCC3	?	?	?	2.39µM*	-12.4%	13.7%
CCn1c(COc2cccc(C)c2)nc2ccccc21	-9.0%	-3.2%	-0.2%	?	-6.9%	-1.0%
COC(=O)Cc1c(C)c2ccc(OC3CCCCC3=O)cc2oc1=O (stereo not drawn)	nt	22.5%	21.9%	?	nt	4.5%
CC(=O)Nc1cc(C(=O)OCC(=O)c2ccccc2)ccc1C	10µM*	4.47µM*	3.16µM*	19µM*	-3.0%	14.6µM*
Cc1ccccc1-n1c(C)nnc1SCc1nc2ccccc2s1	2.4%	27.6%	14.6%	4.78µM*	-2.7%	?
COc1ccc(-n2ncc(C(=O)NCc3ccccc3)c2C2CCN(C(=O)OC(C)(C)C)CC2)cc1	nt	nt	nt	-7.5%	nt	nt
CCC(C)Sc1ccc(-c2nc3ccc(C)cn3c2NCc2ccccc2)cc1OC (stereo not drawn)	nt	-3.1%	-6.6%	15.1µM*	nt	-6.9%

High-throughput results deposited in PubChem BioAssay by National Center for Advancing Translational Sciences (NCATS).
